Results: the supplement of paper PMC8728848
The full list was thinned out, with the strongest signals kept by preference.

How the values were obtained:
Assay in all cases: glycan array binding signal (z-score within array); higher = stronger binding
Conditions in all cases: glycan notation: IUPAC condensed, linker removed
[1] = molecular target: Fuc(a1-2)Gal(b1-4)GlcNAc(b1-3)[Fuc(a1-3)[Gal(b1-4)]GlcNAc(b1-6)]Gal(b1-4)Glc
Outline: (§1)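 From the Consortium for Functional Glycomics database, 3228 arrays were curated, keeping only those whose protein sequence was available. Binding is given as a within-array Z-score averaged across arrays sharing a protein sequence and across linkers. Negative Z-scores can be read as non-binding.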

[2] = molecular target: Fuc(a1-2)[Gal(a1-3)]Gal(b1-3)GlcNAc(b1-3)GalNAc
Outline: as §1

[3] = molecular target: Fuc(a1-2)[GalNAc(a1-3)]Gal(b1-3)GalNAc(b1-3)Gal(a1-4)Gal(b1-4)Glc
Outline: as §1

[4] = molecular target: Fuc(a1-2)[GalNAc(a1-3)]Gal(b1-3)GlcNAc(b1-6)GalNAc
Outline: as §1

[5] = molecular target: Fuc(a1-2)[GalNAc(a1-3)]Gal(b1-4)GlcNAc(b1-2)Man(a1-3)[Fuc(a1-2)[GalNAc(a1-3)]Gal(b1-4)GlcNAc(b1-2)Man(a1-6)]Man(b1-4)GlcNAc(b1-4)GlcNAc
Outline: as §1

[6] = molecular target: Fuc(a1-2)[GalNAc(a1-3)]Gal(b1-4)GlcNAc(b1-2)Man(a1-3)[Fuc(a1-2)[GalNAc(a1-3)]Gal(b1-4)GlcNAc(b1-2)Man(a1-6)]Man(b1-4)GlcNAc(b1-4)[Fuc(a1-6)]GlcNAc
Outline: as §1

[7] = molecular target: Fuc(a1-3)[Gal(b1-4)]GlcNAc(b1-2)Man(a1-3)[Fuc(a1-3)[Gal(b1-4)]GlcNAc(b1-2)Man(a1-6)]Man(b1-4)GlcNAc(b1-4)GlcNAc
Outline: as §1

Fuc(a1-4)GlcNAc = molecular target: Fuc(a1-4)GlcNAc
Outline: as §1

Gal(a1-2)Gal = molecular target: Gal(a1-2)Gal
Outline: as §1

Gal(a1-3)Gal = molecular target: Gal(a1-3)Gal
Outline: as §1

[8] = molecular target: Gal(a1-3)Gal(b1-3)GlcNAc(b1-6)GalNAc
Outline: as §1

[9] = molecular target: Gal(a1-3)Gal(b1-4)GlcNAc(b1-2)Man(a1-3)[Gal(a1-3)Gal(b1-4)GlcNAc(b1-2)Man(a1-6)]Man(b1-4)GlcNAc(b1-4)GlcNAc
Outline: as §1

[10] = molecular target: Gal(a1-3)Gal(b1-4)[Fuc(a1-3)]GlcNAc
Outline: as §1

[11] = molecular target: Gal(a1-3)Gal(b1-4)[Fuc(a1-3)]GlcNAc(b1-2)Man(a1-3)[Gal(a1-3)Gal(b1-4)[Fuc(a1-3)]GlcNAc(b1-2)Man(a1-6)]Man(b1-4)GlcNAc(b1-4)GlcNAc
Outline: as §1

Gal(a1-3)GalNAc = molecular target: Gal(a1-3)GalNAc
Outline: as §1

[12] = molecular target: Gal(a1-3)[Gal(a1-4)]Gal(b1-4)GlcNAc
Outline: as §1

[13] = molecular target: Gal(a1-4)Gal(b1-3)GlcNAc(b1-2)Man(a1-3)[Gal(a1-4)Gal(b1-3)GlcNAc(b1-2)Man(a1-6)]Man(b1-4)GlcNAc(b1-4)GlcNAc
Outline: as §1

Gal(b1-3)Gal = molecular target: Gal(b1-3)Gal
Outline: as §1

[14] = molecular target: Gal(b1-3)GalNAc(a1-3)[Fuc(a1-2)]Gal(b1-4)GlcNAc
Outline: as §1

[15] = molecular target: Gal(b1-3)GlcNAc(b1-2)[Gal(b1-3)GlcNAc(b1-6)]Man(a1-6)[Gal(b1-3)GlcNAc(b1-2)Man(a1-3)]Man(b1-4)GlcNAc(b1-4)GlcNAc
Outline: as §1

[16] = molecular target: Gal(b1-3)GlcNAc(b1-3)Gal(b1-4)GlcNAc(b1-2)Man(a1-3)[Gal(b1-3)GlcNAc(b1-3)Gal(b1-4)GlcNAc(b1-2)Man(a1-6)]Man(b1-4)GlcNAc(b1-4)GlcNAc
Outline: as §1

[17] = molecular target: Gal(b1-3)[Fuc(a1-4)]GlcNAc(b1-6)GalNAc
Outline: as §1

[18] = molecular target: Gal(b1-4)GlcNAc(b1-2)Man(a1-3)[Gal(b1-4)GlcNAc(b1-2)Man(a1-6)]Man(b1-4)GlcNAc(b1-4)GlcNAc
Outline: as §1

[19] = molecular target: Gal(b1-4)GlcNAc(b1-2)Man(a1-3)[Gal(b1-4)GlcNAc(b1-2)Man(a1-6)][Gal(b1-4)GlcNAc(b1-4)]Man(b1-4)GlcNAc(b1-4)[Fuc(a1-6)]GlcNAc
Outline: as §1

[20] = molecular target: Gal(b1-4)GlcNAc(b1-2)[Gal(b1-4)GlcNAc(b1-6)]Man(a1-6)[Gal(b1-4)GlcNAc(b1-2)Man(a1-3)]Man(b1-4)GlcNAc(b1-4)[Fuc(a1-6)]GlcNAc
Outline: as §1

[21] = molecular target: Gal(b1-4)GlcNAc(b1-3)Gal(b1-3)GlcNAc
Outline: as §1

[22] = molecular target: Gal(b1-4)GlcNAc(b1-3)Gal(b1-4)GlcNAc(b1-2)Man(a1-3)[Gal(b1-4)GlcNAc(b1-3)Gal(b1-4)GlcNAc(b1-2)Man(a1-6)]Man(b1-4)GlcNAc(b1-4)GlcNAc
Outline: as §1

[23] = molecular target: Gal(b1-4)GlcNAc(b1-3)Gal(b1-4)GlcNAc(b1-3)Gal(b1-4)GlcNAc
Outline: as §1

[24] = molecular target: Gal(b1-4)GlcNAc(b1-3)Gal(b1-4)GlcNAc(b1-3)Gal(b1-4)GlcNAc(b1-2)Man(a1-3)[Gal(b1-4)GlcNAc(b1-3)Gal(b1-4)GlcNAc(b1-3)Gal(b1-4)GlcNAc(b1-2)Man(a1-6)]Man(b1-4)GlcNAc(b1-4)GlcNAc
Outline: as §1

[25] = molecular target: Gal(b1-4)GlcNAc(b1-3)Gal(b1-4)GlcNAc(b1-3)Gal(b1-4)GlcNAc(b1-2)[Gal(b1-4)GlcNAc(b1-3)Gal(b1-4)GlcNAc(b1-3)Gal(b1-4)GlcNAc(b1-6)]Man(a1-6)[Gal(b1-4)GlcNAc(b1-3)Gal(b1-4)GlcNAc(b1-3)Gal(b1-4)GlcNAc(b1-2)Man(a1-3)]Man(b1-4)GlcNAc(b1-4)[Fuc(a1-6)]GlcNAc
Outline: as §1

[26] = molecular target: Gal(b1-4)GlcNAc(b1-3)Gal(b1-4)GlcNAc(b1-3)GalNAc
Outline: as §1

[27] = molecular target: Gal(b1-4)GlcNAc(b1-3)Gal(b1-4)GlcNAc(b1-6)[Gal(b1-3)]GalNAc
Outline: as §1

Gal(b1-6)Gal = molecular target: Gal(b1-6)Gal
Outline: as §1

[28] = molecular target: Gal3S(b1-4)[Fuc(a1-3)]GlcNAc6S
Outline: as §1

Gal3S4S(b1-4)GlcNAc = molecular target: Gal3S4S(b1-4)GlcNAc
Outline: as §1

B1: SP16664B-bot-474-25-474 (Bacteroides ovatus) (protein)
chain: CEEDIEIGNKIDESSYLASTQLSGLLLDENTNKNSSVIELRNNEYSTNVVFRLSKLPQKGVDVQIAVEESYAAIYNTIHETDFEVFPAANVKIANNGTFVLAPDDKVTPSVKVTLTAFDGMEEDKTYIVPLTVTSSTEGVTFTETSKHMVLLVQDYRNKPNTNKGEDAVQTVLYFEVNDTNPLNALEFLTESGKYFFDHIVLFAANINWDPEKQRVYLANNENVQFLLDNNDKYLQPLRKAGMKIIISILGNHDEAGVAQLSDMGAREFARELAAYCRAYNLDGVAFDDEYSNSPDLSNPWLASPSAYAGSRLMYECKAVMPEKIVSLYNLGNMYSSSLQVIDGIEPGQYCDYAVADYGGAAGPGTGMTLKQCAGMSIELRRGSGNSSESTARSRKEAGYGYYMFFALDPSLYGSQVYRCQSVCKGLYDETLVYPSYYYKKNSTEREAIN
[1]
  glycan array binding signal (z-score): -0.136
[2]
  glycan array binding signal (z-score): -0.535
[3]
  glycan array binding signal (z-score): -0.296
[4]
  glycan array binding signal (z-score): -0.622
[5]
  glycan array binding signal (z-score): 0.635
[6]
  glycan array binding signal (z-score): 1.16
[7]
  glycan array binding signal (z-score): 2.22
Fuc(a1-4)GlcNAc
  glycan array binding signal (z-score): 2.34
Gal(a1-2)Gal
  glycan array binding signal (z-score): 0.194
Gal(a1-3)Gal
  glycan array binding signal (z-score): -0.094
[8]
  glycan array binding signal (z-score): 0.049
[9]
  glycan array binding signal (z-score): 2.23
[10]
  glycan array binding signal (z-score): -0.366
[11]
  glycan array binding signal (z-score): 1.65
Gal(a1-3)GalNAc
  glycan array binding signal (z-score): -0.504
[12]
  glycan array binding signal (z-score): -0.405
[13]
  glycan array binding signal (z-score): 1.04
Gal(b1-3)Gal
  glycan array binding signal (z-score): -0.262
[14]
  glycan array binding signal (z-score): -0.291
[15]
  glycan array binding signal (z-score): 0.525
[16]
  glycan array binding signal (z-score): -0.246
[17]
  glycan array binding signal (z-score): 0.134
[18]
  glycan array binding signal (z-score): -0.21
[19]
  glycan array binding signal (z-score): -0.39
[20]
  glycan array binding signal (z-score): -0.218
[21]
  glycan array binding signal (z-score): -0.433
[22]
  glycan array binding signal (z-score): 1.81
[23]
  glycan array binding signal (z-score): -0.33
[24]
  glycan array binding signal (z-score): 1.88
[25]
  glycan array binding signal (z-score): 2.21
[26]
  glycan array binding signal (z-score): 1.54
[27]
  glycan array binding signal (z-score): 0.334
Gal(b1-6)Gal
  glycan array binding signal (z-score): -0.141
[28]
  glycan array binding signal (z-score): 0.545
Gal3S4S(b1-4)GlcNAc
  glycan array binding signal (z-score): 0.303
